What all share (experiment): cell viability relative to vehicle control; higher = less cytotoxic
What all share (details): 10 µM

The subject of experiment [1] is K562. In outline:
(§1)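 Screening covered the Selleck bioactive, kinase and epigenetic probe libraries, less identity-inconsistent compounds, on CRISPR-edited mutant clones and isogenic wild-type clones of four leukaemia lines. Cells, at 2000 per well in 50 µL medium, received a single 10 µM acoustically dispensed dose. After 48 h the supernatant was removed and CellTiter-Glo luminescence was read. Viability was analysed in Genedata Screener as percent of the on-plate vehicle control.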

For experiment [2], the system named is MARIMO. In outline:
as §1

Experiment [3] deals with MOLM14. An outline of the steps:
as §1

Experiment [4] has as its system OCI-AML2. In outline: as §1

In general, cell viability refers to a read-out of living cells in per cent, often relative to untreated cells.

Molecules are shown by their SMILES. Several values for one entry are separate records, joined by “and”; a condition that tells them apart may be missing. Equal entries are not always repeated. Structures can show the parent of a compound that is named as a salt.

Consider `O=C(Nc1cc(C(F)(F)F)cc(C(F)(F)F)c1)c1cc(Cl)ccc1O`, for which the cell viability is 5.29% and 8.22% in experiment [1] (SRSF2 genotype: SRSF2 P95H/wt); 5.97% in experiment [1] (SRSF2 genotype: SRSF2 wt/wt); 19% in experiment [2] (SRSF2 genotype: SRSF2 P95H/wt); 18.3% in experiment [2] (SRSF2 genotype: SRSF2 wt/wt); 10.3% in experiment [3] (SRSF2 genotype: SRSF2 P95H/wt); 8.64% in experiment [3] (SRSF2 genotype: SRSF2 wt/wt). Moreover, the cell viability was determined as 2.4% in experiment [4] (SRSF2 genotype: P95H/wt) and 8.72% in experiment [4] (SRSF2 genotype: wt/wt).

As to `NC(=O)N1c2ccccc2C=Cc2ccccc21` [Carbamazepine (Carbatrol)], the cell viability in experiment [1] (SRSF2 genotype: SRSF2 P95H/wt) is 95.3% and 86.7%; in experiment [1] (SRSF2 genotype: SRSF2 wt/wt), 90.3%; in experiment [2] (SRSF2 genotype: SRSF2 P95H/wt) it was 81.3%; in experiment [2] (SRSF2 genotype: SRSF2 wt/wt) it was 97.6%; in experiment [3] (SRSF2 genotype: SRSF2 P95H/wt), 88.3%; in experiment [3] (SRSF2 genotype: SRSF2 wt/wt), 87.9%. For the same compound, the cell viability in experiment [4] (SRSF2 genotype: P95H/wt) was found to be 92%; in experiment [4] (SRSF2 genotype: wt/wt), 104%.

On to `CC1=CCC(C(C)(C)O)CC1` (configuration not stated), for which the cell viability was 102% and 104% in experiment [1] (SRSF2 genotype: SRSF2 P95H/wt); 103% in experiment [1] (SRSF2 genotype: SRSF2 wt/wt); 101% in experiment [2] (SRSF2 genotype: SRSF2 P95H/wt); 105% in experiment [2] (SRSF2 genotype: SRSF2 wt/wt); 96.1% in experiment [3] (SRSF2 genotype: SRSF2 P95H/wt); 103% in experiment [3] (SRSF2 genotype: SRSF2 wt/wt). The cell viability in experiment [4] (SRSF2 genotype: P95H/wt) and in experiment [4] (SRSF2 genotype: wt/wt) was 103% throughout.

Regarding `COC(=O)Nc1nc2cc(Sc3ccccc3)ccc2[nH]1` [Fenbendazole (Panacur)], the cell viability in experiment [1] (SRSF2 genotype: SRSF2 P95H/wt) is 17.8% and 31.8%; in experiment [1] (SRSF2 genotype: SRSF2 wt/wt) it was 32.8%; in experiment [2] (SRSF2 genotype: SRSF2 P95H/wt), 27.3%; in experiment [2] (SRSF2 genotype: SRSF2 wt/wt), 10.4%; in experiment [3] (SRSF2 genotype: SRSF2 P95H/wt), 9.32%; in experiment [3] (SRSF2 genotype: SRSF2 wt/wt) it was 4.51%. Moreover, the cell viability was found to be 9.8% in experiment [4] (SRSF2 genotype: P95H/wt) and 12.7% in experiment [4] (SRSF2 genotype: wt/wt).

Regarding `CCN(CC)c1ccc2c(-c3ccccc3C(=O)O)c3ccc(=[N+](CC)CC)cc-3oc2c1` [Rhodamine B], the cell viability is 51.1% and 54.3% in experiment [1] (SRSF2 genotype: SRSF2 P95H/wt); 53% in experiment [1] (SRSF2 genotype: SRSF2 wt/wt); 51.3% in experiment [2] (SRSF2 genotype: SRSF2 P95H/wt); 59.4% in experiment [2] (SRSF2 genotype: SRSF2 wt/wt); 48.5% in experiment [3] (SRSF2 genotype: SRSF2 P95H/wt); 61% in experiment [3] (SRSF2 genotype: SRSF2 wt/wt). Further, the results for the cell viability in experiment [4] (SRSF2 genotype: P95H/wt) and in experiment [4] (SRSF2 genotype: wt/wt) were 58.7% and 49.6%, respectively.

Take `Cc1cccc(N(C)C(=S)Oc2ccc3ccccc3c2)c1` [Tolnaftate]: the cell viability in experiment [1] (SRSF2 genotype: SRSF2 P95H/wt) is 99.7% and 106%; in experiment [1] (SRSF2 genotype: SRSF2 wt/wt), 91.9%; in experiment [2] (SRSF2 genotype: SRSF2 P95H/wt), 89.3%; in experiment [2] (SRSF2 genotype: SRSF2 wt/wt), 109%; in experiment [3] (SRSF2 genotype: SRSF2 P95H/wt), 96.9%; in experiment [3] (SRSF2 genotype: SRSF2 wt/wt) it was 101%. In addition, the cell viability in experiment [4] (SRSF2 genotype: P95H/wt) came out at 106%; in experiment [4] (SRSF2 genotype: wt/wt) it was 109%.

As to `CN1CCC(=C2c3ccccc3CC(=O)c3sccc32)CC1` [Ketotifen fumarate (Zaditor)], the cell viability is 104% and 101% in experiment [1] (SRSF2 genotype: SRSF2 P95H/wt); 97.7% in experiment [1] (SRSF2 genotype: SRSF2 wt/wt); 94.7% in experiment [2] (SRSF2 genotype: SRSF2 P95H/wt); 104% in experiment [2] (SRSF2 genotype: SRSF2 wt/wt); 94.6% in experiment [3] (SRSF2 genotype: SRSF2 P95H/wt); 101% in experiment [3] (SRSF2 genotype: SRSF2 wt/wt). Further, the cell viability was 91% in experiment [4] (SRSF2 genotype: P95H/wt) and 107% in experiment [4] (SRSF2 genotype: wt/wt).

Regarding `C=CC(=O)Nc1cccc(Sc2nc(Nc3ccc(N4CCN(C)CC4)cc3)ncc2Cl)c1`, the cell viability is 12.7% and 13.8% in experiment [1] (SRSF2 genotype: SRSF2 P95H/wt); 13.8% in experiment [1] (SRSF2 genotype: SRSF2 wt/wt); 0.51% in experiment [2] (SRSF2 genotype: SRSF2 P95H/wt); 9.17% in experiment [2] (SRSF2 genotype: SRSF2 wt/wt); 0.08% in experiment [3] (SRSF2 genotype: SRSF2 P95H/wt); 0.12% in experiment [3] (SRSF2 genotype: SRSF2 wt/wt). Further, the cell viability in experiment [4] (SRSF2 genotype: P95H/wt) amounted to 0.11%; in experiment [4] (SRSF2 genotype: wt/wt), 0.45%.

`CCCCCCNC(=O)Nc1ccc(S(=O)(=O)Nc2ccc(CCNC[C@H](O)COc3ccc(O)cc3)cc2)cc1`: the cell viability was 72.8% and 83.3% in experiment [1] (SRSF2 genotype: SRSF2 P95H/wt); 82.8% in experiment [1] (SRSF2 genotype: SRSF2 wt/wt); 89.2% in experiment [2] (SRSF2 genotype: SRSF2 P95H/wt); 91.4% in experiment [2] (SRSF2 genotype: SRSF2 wt/wt); 75.5% in experiment [3] (SRSF2 genotype: SRSF2 P95H/wt); 75.4% in experiment [3] (SRSF2 genotype: SRSF2 wt/wt). The cell viability in experiment [4] (SRSF2 genotype: P95H/wt) turned out to be 74.2%; in experiment [4] (SRSF2 genotype: wt/wt) it was 71%.

These data come from the supplement of paper PMC10981050.
